Assay outcomes: PubChem BioAssay, several laboratories
FXN GAA850 act – FXN promoter activators, primary screen, cell-based, luciferase luminescence, HEK293 lucGAA850; HEK293 lucGAA850 FXN promoter luciferase reporter, 24 h; percent of 10 µM SAHA response; AID 540364, 2011; activation, % at 6 µM; hit rate 0.56% among 360,000;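 active means activation above the average of all compounds screened plus 3 SD, cutoff fixed separately per campaign, cut at about 7.5% in these data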
esBAF inh – Bmi1 luciferase reporter increase in mESCs, primary screen, esBAF inhibitor project, mouse ES cells, Bmi1 luciferase knock-in, single point; 24 h; 100% = twice the neutral-well signal; reporter increase, % at 12.5 µM; hit rate 2% among 350,000; AID 602393, 2012; in the data active means activation above about 40%; inconclusive means no clear call, values can overlap the other calls;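 further: a rise in the Bmi1 reporter signal indicates esBAF inhibition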
MITF act – activators of MITF-driven TRPM1 promoter reporter, primary screen, cell-based, SK-MEL-5, luciferase, single point. SK-MEL-5 TRPM1-promoter luciferase, 24 h; % of positive control, neutral wells = 0. activation, % at 12.5 µM. hit rate 0.75% among 300,000;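 active means mean activation of at least 80% with every replicate also reaching 80%; inconclusive means mean reaches 80% but some replicate falls short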
Statin myotox sup – suppressors of statin myotoxicity in C2C12 myotubes, primary screen, cell-based, single point, plate reader; C2C12 myotubes + simvastatin, ATP luminescence, 48 h; scaled: DMSO 0, geranylgeraniol control 100; rescue of ATP level, % at 7.49 µM; hit rate 0.78% among 330,000; AID 602340, 2012;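 active means mean ATP rescue above about 67%, or every replicate alone reaching that limit, limit read from the data, passing the limit was not always enough; inconclusive means no clear call, values can overlap the other calls; inactive means mean under the limit and some replicate under it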;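 further: myotubes were challenged with 10 µM simvastatin during compound exposure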
Wnt act – Wnt/beta-catenin pathway activators, primary screen, cell-based, plate reader, single point. hit rate 1.2% among 300,000. Wnt/beta-catenin reporter cell assay, activator. AID 743398, 2014. activation, % at 9.35 µM; in the data active means activation above about 30%, passing the limit was not always enough; inconclusive means no clear call, values can overlap the other calls
GAA30 counter – GAA30 FXN promoter activators, confirmation, counter-screen for GAA850 frataxin promoter activator project, cell-based, luminescence, HEK293, lucGAA30, triplicate; shares compounds with FXN GAA850 act; HEK293 lucGAA30 FXN promoter luciferase, 24 h; DMSO = 0%, 5 µM ipriflavone = 100%; activation, % at 6 µM; hit rate 66% among 1,900; AID 588350, 2011;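 active means mean activation above the mean of solvent-only control wells plus 3 SD, cut at about 22% in these data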;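 further: counterscreen of GAA850 promoter hits where activity marks nonselective or luminescence artifacts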
FXN GAA850 conf – FXN GAA850 promoter activators in reporter cells, confirmation, cell-based, luminescence, HEK293 lucGAA850, triplicate. shares compounds with FXN GAA850 act. HEK293 lucGAA850 FXN promoter luciferase reporter, 24 h; 100% = activation by SAHA. activation, % at 6 µM. hit rate 86% among 1,900. AID 588351, 2011;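 active means mean activation above a set limit taken from the primary screen, cut at about 8% in these data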
Large screens that a line does not name were inactive (follow-up assays come after a bar, where shown). Rows were chosen to be rich in hits. Some 3.3% of all compounds tested hit in one or more screens of this group.

O=C(NCc1ccc2c(c1)OCO2)c1nc(S(=O)(=O)Cc2ccccc2F)ncc1Cl	FXN GAA850 act 21 | GAA30 counter 41 | FXN GAA850 conf 65
CC(=O)N(C1CC(C)C(C#N)(C#N)C1(C#N)C#N)N(C)C (stereo not given)	FXN GAA850 act 9.9 (no result: esBAF inh, Statin myotox sup) | GAA30 counter inactive | FXN GAA850 conf inactive
O=C1c2ccccc2C(=O)N1CCc1c[nH]c2ccccc12	FXN GAA850 act 9.0, MITF act 111.2 (no result: esBAF inh, Statin myotox sup) | GAA30 counter 87.7 | FXN GAA850 conf 37.4
CN(c1ccc(C(=O)NCCc2ccccc2)cc1)S(C)(=O)=O	none (no result: Wnt act)
C[C@@H]1CN([C@H](C)CO)C(=O)c2cccc(NC(=O)Nc3ccc4c(c3)OCO4)c2O[C@H]1CN(C)Cc1ccc2c(c1)OCO2	none (no result: FXN GAA850 act, MITF act, Wnt act)
CN(c1ccc(C(=O)NCCSC(C)(C)C)cc1)S(C)(=O)=O	FXN GAA850 act 8.1 (no result: Wnt act) | GAA30 counter 104 | FXN GAA850 conf 30
O=C(NCCCN1CCOCC1)c1cc(-c2ccc(F)cc2)on1	FXN GAA850 act 9.9 | GAA30 counter 48.4 | FXN GAA850 conf 18.2
CC(=O)Nc1ccc(C(=O)Nc2ccc3c(c2)OCCO3)cc1	none
Cc1c(/C=N\NC(=O)C2COc3ccccc3O2)c2ccccc2n1C (stereo not given)	none (no result: esBAF inh, Statin myotox sup, Wnt act)
Cc1snc(SCC(=O)c2ccc(F)cc2)c1C#N	FXN GAA850 act 8.2 (no result: esBAF inh, Statin myotox sup) | GAA30 counter 79.5 | FXN GAA850 conf 27.8
CCOC(=O)c1sc(Nc2nc3c(F)cccc3s2)cc1C	FXN GAA850 act 11 (no result: esBAF inh, Statin myotox sup, Wnt act) | GAA30 counter 106 | FXN GAA850 conf 42
Cn1nc(-c2ccccc2)cc1NC(=O)CCCC(=O)O	none (no result: esBAF inh, Statin myotox sup)
CN(C)C(=O)C[C@@H]1C[C@H]2c3cc(NC(=O)C4CCOCC4)ccc3O[C@H]2[C@H](CO)O1	none (no result: FXN GAA850 act, MITF act, Wnt act)
Cc1cccc(OCC(=O)Nc2ccc3c(C)cc(=O)oc3c2)c1	none (no result: esBAF inh, Statin myotox sup, Wnt act)
COC(=O)[C@]1(C)N[C@H](CN(C)C(=O)Nc2ccccc2)[C@@H]2C(=O)N(Cc3ccccc3)C(=O)[C@@H]21	FXN GAA850 act 9.4 | GAA30 counter 22.0 | FXN GAA850 conf 9.8
COc1ccc(-c2nnc(N(C)C(=O)c3ccno3)s2)cc1	FXN GAA850 act 12 (no result: Statin myotox sup) | GAA30 counter 99 | FXN GAA850 conf 30
C[C@H]1CN([C@@H](C)CO)C(=O)c2cccc(NC(=O)Nc3ccccc3)c2O[C@H]1CN(C)C(=O)Nc1ccc2c(c1)OCO2	none (no result: FXN GAA850 act, MITF act, Wnt act)
Cc1ccc(NC(=S)N/N=C/c2ccc([N+](=O)[O-])s2)cc1	FXN GAA850 act 11.0 (no result: esBAF inh, Statin myotox sup) | GAA30 counter inactive | FXN GAA850 conf inactive
COc1c(F)c(F)c(C(=O)Nc2ccccc2N2CCN(C(=O)C(C)C)CC2)c(F)c1F	FXN GAA850 act 11 (no result: Wnt act) | GAA30 counter inactive | FXN GAA850 conf inactive
CCS(=O)(=O)c1ncc(Cl)c(C(=O)Nc2ccc(C)cc2)n1	FXN GAA850 act 19, Statin myotox sup 127 (no result: MITF act) | GAA30 counter inactive | FXN GAA850 conf inactive
COc1ccc(CCN(C)c2ccc(S(=O)(=O)N3CCCC3)cc2[N+](=O)[O-])cc1OC	FXN GAA850 act 9.9 | GAA30 counter inactive | FXN GAA850 conf 10.6
Cc1ccccc1Nc1nc(N)nc(-c2oc3ccccc3c2C)n1	FXN GAA850 act 8.6, Wnt act 47.0 (no result: esBAF inh, MITF act, Statin myotox sup) | GAA30 counter 100.9 | FXN GAA850 conf 51.6
O=C(NCCCCc1ccccc1)c1cccc(NC(=O)c2ccccc2)c1	none
CNC[C@H]1Oc2cc(-c3cncnc3)ccc2S(=O)(=O)N([C@H](C)CO)C[C@@H]1C	none (no result: FXN GAA850 act, MITF act, Wnt act)
CN1CCN(C(=O)C[C@@H]2CC[C@@H]3[C@H](COC[C@@H](O)CN3C(=O)C3CC3)O2)CC1	none (no result: FXN GAA850 act, MITF act, Wnt act)
CCCNC(=O)Nc1ccc2c(c1)C(=O)N(C)C[C@H](OC)[C@H](C)CN(CCC)[C@H](C)CO2	none (no result: FXN GAA850 act, MITF act, Wnt act)
COc1ccc(CN(C(=O)c2cc3ccccc3oc2=O)C2CCCC2)cc1	none (no result: esBAF inh, Statin myotox sup)
COc1cccc(CCNC(=O)c2cc(COc3cccc(OC)c3)on2)c1	none (no result: esBAF inh, MITF act, Statin myotox sup)
CCCN1C[C@H](C)[C@H](OC)CN(C)C(=O)c2ccc(NC(=O)C3CCOCC3)cc2OC[C@@H]1C	none (no result: FXN GAA850 act, MITF act, Wnt act)
CC(Oc1cc2oc(=O)cc(-c3ccccc3)c2cc1Cl)C(=O)NCC1CCC(C(=O)O)CC1 (stereo not given)	FXN GAA850 act 11 | GAA30 counter inactive | FXN GAA850 conf 8.8
C[C@H]1CN([C@@H](C)CO)C(=O)c2cc(/C=C/c3ccccc3)cnc2O[C@@H]1CN(C)C(=O)c1ccccc1	none (no result: FXN GAA850 act, MITF act, Wnt act)
Cc1c(C(=O)NCc2cccc(Cl)c2)sc(=O)n1Cc1cccc(F)c1	FXN GAA850 act 12 (no result: MITF act) | GAA30 counter inactive | FXN GAA850 conf inactive
Oc1ccc(Cl)cc1C1=Nc2ccccc2N=C(c2ccco2)C1	none
CN1C(=O)c2cc(NC(=O)C3CCOCC3)ccc2OC[C@@H]2O[C@H](CC(=O)NC3CCCC3)CC[C@@H]21	none (no result: FXN GAA850 act, MITF act, Wnt act)
COc1cc2sc(-c3ccccc3OC)c(-c3ccc(O)cc3)c2cc1OC	none
O=C(Oc1ccccc1/C=C\C(=O)c1cc2ccccc2o1)c1ccccc1	FXN GAA850 act 8.7, Wnt act 53.1 (no result: esBAF inh, Statin myotox sup) | GAA30 counter 110.8 | FXN GAA850 conf 42.7
c1cn2c(Nc3ccc4c(c3)OCCO4)c(-c3ccc(N4CCOCC4)cc3)nc2cn1	FXN GAA850 act 8.8, Wnt act 49 (no result: esBAF inh, Statin myotox sup) | GAA30 counter 56 | FXN GAA850 conf 18
CS/C(N)=N/N=C/c1cc(C)ccc1O	FXN GAA850 act 8.6, MITF act inconclusive, Wnt act 88 (no result: esBAF inh, Statin myotox sup) | GAA30 counter 122 | FXN GAA850 conf 38
CCCNC(=O)N1[C@@H]2CN(C(=O)NC(C)C)c3ccccc3[C@@H]2[C@@H]1CO	none (no result: FXN GAA850 act, MITF act, Wnt act)
COc1ccccc1N1CCN(c2cc(=O)n(-c3ccc(Br)cc3)c(=O)[nH]2)CC1	FXN GAA850 act 11.3 | GAA30 counter inactive | FXN GAA850 conf 12.0
CCN(C[C@H]1N[C@@](C)(C(=O)OC)[C@H]2C(=O)N(Cc3ccccc3)C(=O)[C@@H]12)C(=O)Nc1ccc(C)cc1	FXN GAA850 act 15.7 | GAA30 counter 27.8 | FXN GAA850 conf 11.7
CC(=O)Nc1cccc(-c2ccnc3c2CC(C)(C(=O)Nc2ccc(F)c(Cl)c2)O3)c1 (stereo not given)	none (no result: MITF act)
COc1ccccc1N(C)S(=O)(=O)c1ccc(Cl)c(C(=O)NCC2(N(C)C)CCCCC2)c1	FXN GAA850 act 11.8 | GAA30 counter 24.9 | FXN GAA850 conf inactive
COc1cc2c(cc1OC)-c1cc(N3CCCc4ccccc43)nc(=O)n1CC2	FXN GAA850 act 10.4 | GAA30 counter inactive | FXN GAA850 conf 15.6
O=C(Cc1ccccn1)N[C@H]1CC[C@@H](CCNC(=O)c2cc(Cl)cc(Cl)c2)O[C@H]1CO	none (no result: FXN GAA850 act, MITF act, Wnt act)
